ADAM17 inh: ADAM17 inhibition, QFRET primary screen | 370,000 compounds, 0.83% hits | recombinant ADAM17, EDANS/DABCYL FRET peptide cleavage | inhibition, % at 6.95 µM;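 active = inhibition above the mean of compounds lying between control limits plus 3 SD, set per campaign, cut at about 8.5% in these data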;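 note: 0% = DMSO-only wells as the low control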
KLK7 zymogen act: proKLK7 (human) activation, primary screen. 370,000 compounds, 0.9% hits. purified proKLK7, EDANS-DABCYL substrate fluorescence; 100% is mature enzyme control, 0% vehicle. activation, % at 7 µM. AID 652039;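 active = activation above the mean of all tested compounds plus 3 SD, computed per campaign excluding outliers beyond control limits, cut at about 13% in these data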
ADAM10 inh: inhibits human ADAM10. O14672. recombinant ADAM10, EDANS/DABCYL FRET peptide cleavage, 3 h. inhibition, % at 7 µM. 370,000 compounds, 0.62% hits. AID 720582;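 active = inhibition above a per-campaign cutoff equal to the mean of compounds falling between control-based bounds plus 3 SD, cut at about 20% in these data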;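 note: 0% = DMSO wells while the 100% control is not disclosed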
rCAG RNA binder: molecules binding r(CAG) RNA repeats; r(CAG) RNA repeat, TO-PRO-1 dye displacement fluorescence; inhibition, % at 3 µM; 370,000 compounds, 1.3% hits;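 active = inhibition above the plate cutoff, the mean of all test compounds on that plate plus 3 SD, cut at about 35% in these data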;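 note: 0% = DMSO alone and 100% = 100 µM mitoxantrone as full dye displacement; higher means more dye released from RNA so lower well fluorescence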
NR3A LBD binder: NR3A (human) ligand-binding domain modulation | 340,000 compounds, 2.5% hits | Tm shift relative to glycine control, % at 25 µM | NR3A LBD differential scanning fluorimetry, Tm shift; 0% = protein alone, 100% = glycine-bound protein;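 active = melting temperature shift of at least 10% of the positive control shift, at one fixed dose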
AHR activator: activates the human aryl hydrocarbon receptor. P35869. AHR-responsive luciferase reporter cells, luminescence. activation, % at 5 µM. 320,000 compounds, 2.5% hits. AID 2796; in the data active = activation above about 47%;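 note: 0% = vehicle wells and 100% = reference agonist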
proKLK7 act conf: proKLK7 activation, confirmation; AID 686949; 3,200 compounds, 68% hits; shares compounds with KLK7 zymogen act; purified proKLK7, EDANS-DABCYL substrate fluorescence; scaled: vehicle 0, mature enzyme 100; activation, % at 7 µM;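 active = activation, as change over the incubation, above the mean of all tested compounds plus 3 SD, cut at about 13% in these data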
EDANS interfere: counter-screen for kallikrein-7 activators: EDANS-DABCYL optical interference; shares compounds with KLK7 zymogen act; EDANS-DABCYL substrate fluorescence interference, no enzyme, 4 h; solvent 0%, active enzyme control 100%; activation, % at 7 µM; 3,200 compounds, 80% hits;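 active = activation above the all-compound mean plus 3 SD, ignoring values outside control-based bounds, cut at about 4.8% in these data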;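 note: value is the 4 h activation minus the activation read at time zero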
K7 EDANS ctr: optically interferes with EDANS-DABCYL fluorescence, kallikrein-7 activator counter-screen; shares compounds with KLK7 zymogen act; EDANS-DABCYL peptide fluorescence interference, no enzyme; EC50, µM; 250 compounds, 20% hits; AID 720493;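 active = compounds that raise the fluorescence signal in this interference counterscreen, with EC50 at or below 10 µM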;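 note: intact quenched peptide substrate alone read at 355 nm excitation and 520 nm emission; signal is fluorescence gain from T0 to T4 after four hours at room temperature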
Numbers without * were called inactive; i = inactive; . = no result given; ! = not active in a repeat. Most compounds without a hit are left out; they make up all but 7% or so of the library.

SMILES | ADAM17 inh | KLK7 zymogen act | ADAM10 inh | rCAG RNA binder | NR3A LBD binder | AHR activator | proKLK7 act conf | EDANS interfere | others
CCOC(=O)[C@]12CCCCC/C=C\1N(Cc1ccc(OC)cc1)C(=O)[C@H]2CC(=O)N1CCCC1 | -1 | 1 | -2 | 2 | . | . | . | .
N#CC1C(=O)NC(c2ccccc2)=CC1c1ccccc1 (stereo not given) | -74 | 124* | -246 | 1 | 3 | . | 110* | 103*
Cc1ccc(S(=O)(=O)NCCC(=O)Oc2ccc3ccc(=O)oc3c2)cc1 | i | 49* | i | 7 | -1 | 1 | 613* | 626*
O=C(NN=Cc1ccc(O)cc1)c1cc(-c2ccc(Cl)cc2)n[nH]1 | -1 | -2 | -6 | 10 | . | . | . | .
CN1CCN(C(=O)c2cc3nc(-c4ccco4)cc(C(F)(F)F)n3n2)CC1 | -146 | 30* | -440 | -4 | 0 | -1 | 17* | 11* | K7 EDANS ctr=>70
CCc1cc(=O)oc2c3c(cc(OCC(=O)NCCC(=O)O)c12)OC(C)(C)CC3 | i | 33* | i | 2 | -2 | -1 | 76* | 82*
Cc1ccc(C=Nc2ccccc2C(N)=O)cc1 | -389 | 19* | i | 2 | 1 | 10 | 40* | 31* | K7 EDANS ctr=>70
COc1nccnc1NS(=O)(=O)c1ccc(N=Cc2c(C)[nH]n(-c3ccc(C)c(C)c3)c2=O)cc1 | -4 | 1 | 2 | 27 | 1 | 5 | . | .
Cc1ccc2nc(-c3ccc(NC(=O)Cc4cccs4)cc3)[nH]c2c1 | -114 | 52* | -270 | 13 | 34* | -7 | 8 | 3
O=C(O)CCC(=O)NN1C(=O)c2ccccc2NC1c1ccco1 (stereo not given) | -226 | 15* | i | -6 | 0 | -3 | 49* | 16* | K7 EDANS ctr=>69
O=C(Nc1ccccc1NC(=O)c1ccccc1Cl)c1ccccc1Cl | -2 | -1 | -2 | -2 | 2 | 2 | . | .
O=c1c(-c2ccccc2Cl)coc2c(CN3CCCCC3)c(O)ccc12 | i | 60* | i | 0 | 1 | 3 | 74* | 74*
O=C(C(=O)N1CCC(CNS(=O)(=O)c2ccccc2OC(F)(F)F)CC1)c1cccs1 | -3 | 0 | -14 | 1 | . | . | . | .
CN1CCN(NC(=O)c2cc(-c3ccccn3)nc3ccccc23)CC1 | 0 | 0 | 5 | -1 | 1 | 5 | . | .
COc1ccc(OC)c(/C=C/c2ccnc3ccccc23)c1 | -32 | 0 | -112 | -1 | -1 | . | . | .
CCCc1c(Cc2cccc(F)c2)ncn1Cc1cccc(-c2ccccc2)c1 | -3 | 1 | -9 | 3 | . | . | . | .
C=CCCC(=O)N1CCC(C(=O)NCC2COc3ccccc3O2)CC1 (stereo not given) | 2 | 1 | -3 | 4 | . | . | . | .
COc1ccc(-c2coc3cc(OC(C)=O)c(OC)cc3c2=O)cc1 | -83 | 43* | -333 | -3 | 1 | -5 | 153* | 111*
NC(=O)Cn1cc(/C=N/NC(=O)c2ccc(Cn3cc(Cl)cn3)o2)c(-c2ccccc2)n1 | -16 | 20* | -42 | -3 | -1 | . | 2 | 1
COC(=O)C(C)Oc1cc(OC(C)C(=O)OC)c2c(C)c(Cl)c(=O)oc2c1 (stereo not given) | i | 65* | i | -4 | -2 | 1 | -40 | 29*
CC(C(=O)O)N1c2cccc3cccc(c23)S1(=O)=O (stereo not given) | -123 | 22* | -296 | 3 | 0 | . | 27* | 28*
CCCSC1=C(C#N)C(c2ccc(OC)cc2)C2=C(CC(C)(C)CC2=O)N1 (stereo not given) | -13 | 16* | -39 | 2 | -5 | -2 | -1 | -1
CC(=O)n1cc([C@H]2C=C(C(=O)Nc3ccccc3)O[C@@H](OCCCCO)C2)c2ccccc21 | -2 | 0 | 2 | 1 | -11 | 36 | . | .
CCOC(=O)c1oc2cc(OC(C)=O)ccc2c(=O)c1-c1ccc(OC)c(OC)c1 | -13 | 0 | 7 | -1 | 1 | -1 | . | .
COC(=O)c1nc2nc(-c3cccs3)cc(C(F)(F)F)n2n1 | i | 205* | i | -2 | -2 | 0 | 63* | 67*
SMILES | ADAM17 inh | KLK7 zymogen act | ADAM10 inh | rCAG RNA binder | NR3A LBD binder | AHR activator | proKLK7 act conf | EDANS interfere | others
O=S1(=O)CCSC[C@@H](CN2CCN(c3ccccc3)CC2)N1 | -1 | 0 | -5 | 0 | . | . | . | .
COc1ccc(C2C3=C(CC(C)(C)CC3=O)N(C)C3=C2C(=O)CC(C)(C)C3)cc1OC | -2 | 1 | -2 | -2 | -1 | 1 | . | .
CSc1ccc(-c2cc(=O)c3ccccc3o2)cc1 | i | 66* | i | 5 | -1 | 38 | 68* | 76*
O=C(NC1CCCCN(Cc2cccc(C(F)(F)F)c2)C1=O)c1ccc(F)cc1 (stereo not given) | 0 | 0 | -1 | -3 | . | . | . | .
O=C(NC1CCCC1)C1(C(=O)C2CC2)CC(c2ccccc2C(F)(F)F)=NO1 (stereo not given) | 3 | 1 | 10 | -1 | . | . | . | .
O=C(Nc1ccc2c(c1)OCO2)c1cc(-c2ccc(O)cc2)on1 | -12 | 20* | -25 | 8 | 18* | 12 | 21* | 14* | K7 EDANS ctr=i
CN(C(=O)C1CCCO1)c1nnc(-c2cnccn2)s1 (stereo not given) | -10 | 54* | -15 | -1 | 2 | 6 | 39* | 81*
CN(C)c1ccc(C2C3C(=O)N(c4ccc(C(=O)O)cc4)C(=O)C3ON2c2ccccc2)cc1 (stereo not given) | -16 | 63* | -33 | 29 | 1 | 4 | 0 | 1
CCCN1CCN(C(=S)Nc2ccc3nc(N4CCN(CC)CC4)cc(C)c3c2)CC1 | -143 | 20* | -428 | -7 | 0 | 5 | 4 | 6.5*
CC(=O)c1ccc(-c2nc3ccccc3n2C)o1 | i | 67* | i | 5 | 0 | 0 | 57* | 59*
Nc1nc2ccc(Cl)cc2cc1C(=O)NCCc1ccc(Cl)cc1Cl | -14 | -1 | -53 | 5 | . | . | . | .
CCC(NC(=O)OCc1ccccc1)C(=O)Oc1ccc2ccc(=O)oc2c1 (stereo not given) | i | 75* | i | -8 | 2 | 0 | 434* | 455*
CC[C@]12c3[nH]c4ccc(Cl)cc4c3CCN1C(=O)[C@@H](CC(=O)NCCCn1ccnc1)C[C@@H]2C(=O)N1CCN(C(=O)c2ccco2)CC1 | 2 | -1 | -3 | 4 | -1 | . | . | .
C[n+]1c2cc(N)ccc2cc2ccc(N)cc21 | -23 | 34*! | -80 | -75 | -14 | . | 56* | 59*
CCCc1cc(=O)oc2c3c(cc(OCC(=O)N4CCC[C@H]4C(=O)O)c12)OC(C)(C)CC3 | i | 40* | i | 13 | -1 | -1 | 48* | 69*
